Several values for one entry are separate records, joined by “and”; a condition that tells them apart may be missing. Equal entries are not always repeated. Records with an inconclusive call do not appear. Activity calls are given as the source filed them. Unless noted, calls come from the whole dose curve; as a rule, active = well fitted curve in the direction sought with a large enough effect; inconclusive = small, poorly fitted or top-dose-only effect, or another doubt; inactive = no such curve, though single readings can be large; an effect the other way counts as inactive or inconclusive.
Tests used:
[1] = target: T1, Hexokinase-4 (Homo sapiens) + Glucokinase regulatory protein (Homo sapiens) (UniProt P35557+Q14397); assay: qHTS assay for inhibitors of recombinant human GCK-GKRP interaction: ADP-Glo assay (AID 743206);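 note: plate controls were DMSO plus enzyme for no effect and no enzyme for full effect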
T1 sequence (P35557 whole entry, looked up): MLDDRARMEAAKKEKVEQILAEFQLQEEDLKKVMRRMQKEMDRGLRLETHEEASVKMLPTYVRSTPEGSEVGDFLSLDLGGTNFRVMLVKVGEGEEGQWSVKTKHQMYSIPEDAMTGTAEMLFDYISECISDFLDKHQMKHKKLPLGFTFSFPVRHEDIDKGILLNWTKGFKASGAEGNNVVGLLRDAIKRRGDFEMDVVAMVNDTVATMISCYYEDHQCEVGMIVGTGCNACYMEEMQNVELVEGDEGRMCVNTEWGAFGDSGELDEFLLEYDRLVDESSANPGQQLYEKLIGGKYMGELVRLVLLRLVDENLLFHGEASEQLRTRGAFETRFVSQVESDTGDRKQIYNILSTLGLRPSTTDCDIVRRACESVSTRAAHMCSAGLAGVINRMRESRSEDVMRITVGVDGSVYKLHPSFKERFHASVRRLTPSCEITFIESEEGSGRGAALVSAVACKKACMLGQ
T1 sequence (Q14397 whole entry, looked up): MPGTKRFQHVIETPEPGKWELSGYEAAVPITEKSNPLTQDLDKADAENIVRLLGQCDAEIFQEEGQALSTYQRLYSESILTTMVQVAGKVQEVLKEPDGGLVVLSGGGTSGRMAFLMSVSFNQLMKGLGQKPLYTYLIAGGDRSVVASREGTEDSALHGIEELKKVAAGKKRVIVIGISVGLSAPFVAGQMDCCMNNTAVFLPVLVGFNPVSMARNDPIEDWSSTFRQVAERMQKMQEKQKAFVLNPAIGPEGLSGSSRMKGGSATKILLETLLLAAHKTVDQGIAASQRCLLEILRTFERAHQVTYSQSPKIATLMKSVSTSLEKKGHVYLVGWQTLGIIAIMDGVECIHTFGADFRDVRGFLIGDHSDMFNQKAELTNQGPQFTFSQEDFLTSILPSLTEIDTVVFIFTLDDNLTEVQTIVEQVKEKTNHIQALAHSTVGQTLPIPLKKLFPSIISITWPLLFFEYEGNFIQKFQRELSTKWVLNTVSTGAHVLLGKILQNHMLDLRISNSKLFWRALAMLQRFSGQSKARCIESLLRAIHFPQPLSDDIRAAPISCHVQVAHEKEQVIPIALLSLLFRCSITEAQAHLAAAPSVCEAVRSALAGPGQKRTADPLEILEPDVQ
Summary of the method: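 Pin-transferred compounds meet a 15 nM GST-GCK/15 nM FLAG-GKRP/2 uM S6P mix (dispense concentrations). ATP is then added to 0.4 mM final with 5 mM glucose, and the reaction runs 60 min at room temperature. ADP is quantified luminescently.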

[2] = target: T1, Hexokinase-4 (Homo sapiens) + Glucokinase regulatory protein (Homo sapiens); assay: qHTS assay for inhibitors of recombinant human GCK-GKRP interaction: HTRF assay (AID 743207);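 note: 0% = DMSO with GCK present and -100% = DMSO wells lacking GCK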
Summary of the method: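 HTRF read-out (ex 320 nm; 615/665 nm emission) after 60 min RT equilibration of 5 nM GST-GCK, 5 nM FLAG-GKRP, 2 uM S6P, compound and anti-FLAG/anti-GST detection antibodies; signal normalized between DMSO wells with and without GCK.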

[3] = qHTS Assay for Identifying Gametocytocidal Compounds (AID 743244);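 note: % is set by controls: 0 for no effect and ±100 for the full control effect; actives lower the fluorescent signal which means gametocytes are killed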; conditions: P. falciparum 3D7 stage III-V gametocytes, alamarBlue, 72 h; max response: stronger effect = lower value
Summary of the method: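 P. falciparum 3D7 stage III–V gametocytes (20,000 cells/well) were exposed to compounds for 72 h at 37 °C, 5% CO2. AlamarBlue was then added for 24 h; decreased resorufin fluorescence (Ex 525/Em 598 nm) indicated loss of viability.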

[4] = qHTS profiling of the MIPE4 collection as inhibitors of Plasmodium falciparum (3D7) proliferation (AID 743344; call rule not given here;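 note: scaled between DMSO vehicle wells and 0.29 µM artemisinin as full inhibition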); conditions: P. falciparum 3D7 in erythrocytes, SYBR Green DNA fluorescence, 72 h; at 28.5 µM (top of the series) unless noted
Summary of the method: (§1)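 Parasite DNA was quantified by SYBR Green I fluorescence (ex 485, em 535 nm) after overnight lysis in saponin/Triton buffer at room temperature. Cultures at 0.3% parasitemia and 2.5% hematocrit were first exposed to compound for 72 h at 37 C; signals were normalised to artemisinin (0.29 uM) and vehicle wells.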

[5] = qHTS profiling of the MIPE4 collection as inhibitors of Plasmodium falciparum (DD2) proliferation (AID 743345; call rule not given here); conditions: P. falciparum Dd2 in erythrocytes, SYBR Green DNA, 72 h; at 28.5 µM (top of the series) unless noted
Summary of the method: as §1

[6] = qHTS profiling of the MIPE4 collection as inhibitors of Plasmodium falciparum (DD2) proliferation (Rep 2) (AID 743346; call rule not given here); conditions: P. falciparum Dd2 in erythrocytes, SYBR Green DNA, 72 h; at 28.5 µM (top of the series) unless noted
Summary of the method: as §1

[7] = qHTS profiling of the MIPE4 collection as inhibitors of Plasmodium falciparum (HB3) proliferation (AID 743347; call rule not given here;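 note: plate controls were DMSO vehicle wells for no effect and artemisinin wells for full effect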); conditions: P. falciparum HB3 in erythrocytes, SYBR Green DNA, 72 h; at 28.5 µM (top of the series) unless noted
Summary of the method: as §1

[8] = High-throughput drug toxicity screening in the BPDCN cell line Gen2.2 (AID 1224824; call rule not given here;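 note: cells exposed to compounds for 48 h before reading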); conditions: Gen2.2 BPDCN cells; at 45.8 µM (top of the series) unless noted
Summary of the method: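 CellTiter-Glo luminescence after 48 h compound exposure of Gen2.2 cells; percent activity set with DMSO as 100% and bortezomib (9.2 uM final) as 0%. Cells seeded at 500 per well, RPMI + 10% FBS, 37 °C.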

[9] = High-throughput drug toxicity screening in the BPDCN cell line Cal-1 (AID 1224825; call rule not given here); conditions: Cal-1 BPDCN cell viability, qHTS; at 45.8 µM (top of the series) unless noted
Summary of the method: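 CellTiter-Glo luminescence after 48 h compound exposure; percent activity scaled with DMSO as 100% and bortezomib (9.2 uM final) as 0%. Cal-1 cells seeded at 500/well in RPMI, 10% FBS, no phenol red.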

[10] = qHTS assay for measurement of the activity of small molecule inhibitors on Zika virus induced Caspase-3 activity in human iPSC derived neural progenitor cells (hNPCs) (AID 1224857); note: % of control where 0% means no effect; nearly all actives have a fitted effect of over 65% in size
Summary of the method: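 hNPCs seeded 350 cells/well, cultured 16–20 h; compounds added 1 h before ZIKV (2 FFU/cell), 37 C 6 h. Caspase-Glo 3/7 luminescence after 30 min RT; % inhibition from induction scaled to uninfected (0%) and infected (100%) wells.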

[11] = qHTS Screen of the MIPE 4.0 Collection Against Ewings Sarcoma (RDES) (AID 1259252); note: nearly all actives have a fitted effect of over 35% in size; note: potency is the fitted concentration of half-maximal effect
Summary of the method: (§2)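 Log-phase cells in RPMI with 5% FBS attached for 4 h, then received compounds as a titration for 48 h at 37C, 5% CO2. Viability was read by CellTiter-Glo luminescence and normalized to DMSO and no-cell wells.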

[12] = qHTS Screen of the MIPE 4.0 Collection Against Ewings Sarcoma (TC71) (AID 1259253); note: nearly all actives have a fitted effect of over 40% in size; note: potency is the fitted concentration of half-maximal effect
Summary of the method: as §2

[13] = qHTS Screen of the MIPE 4.0 Collection Against Ewings Sarcoma (EW8) (AID 1259255); note: nearly all actives have a fitted effect of over 35% in size; note: potency is the fitted concentration of half-maximal effect;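 for viability: 100% = DMSO-treated cells and 0% = medium-only wells without cells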
Summary of the method: as §2

[14] = qHTS Screen of the MIPE 4.0 Collection Against Ewings Sarcoma (TC32) (AID 1259256);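 note: 100% = DMSO-treated cells and 0% = medium-only wells without cells; nearly all actives have a fitted effect of over 45% in size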
Summary of the method: as §2

[15] = qHTS assay for cell viability of HEK293 cells (AID 743288); conditions: ATP luminescence (CellTiter-Glo), 18 h; max response: stronger effect = lower value; note: % is set by controls: 0 for no effect and ±100 for the full control effect; nearly all actives have a fitted effect of over 50% in size
Summary of the method: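 ATP luminescence (CellTiter-Glo) reports metabolically competent cell number after parental HEK293 cells, 2,000/well, were treated with DMSO-dissolved compounds for 18 h at 37 C; reagent incubation 30 min, room temperature.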

[16] = qHTS assay for cell viability of the p53RE-bla HCT-116 cell line (AID 743292); note: % is set by controls: 0 for no effect and ±100 for the full control effect; nearly all actives have a fitted effect of over 55% in size
Summary of the method: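 Viability of compound-treated p53RE-bla HCT-116 cells is taken from ATP-dependent luciferase luminescence. Treatment lasts 16 h at 37 C after a 5 h settling period; detection follows 30 min at room temperature.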

For `COC(=O)Nc1nc2ccc(C(=O)c3cccs3)cc2[nH]1`, the Potency [1] was “inactive”, the Potency [2] was “inactive” and the max response [3] was 22.4% (inactive) and 23.7% (inactive). It also gave a parasite growth, % of DMSO control [4] of 54.5%, a parasite growth remaining, % of DMSO control (lower = more inhibition) [5] of 93.5% and a parasite growth, % of control (lower = inhibition) [6] of 91.6%. The growth, % of control [7] was 80%, the cell viability, % of control (lower = more cytotoxic) [8] was 19.7% and the viability (% of control) [9] was 10.7%. For the same compound, the Potency [10] was “inactive”, the Potency [11] was 0.0037 µM (active) and the Potency [12] was 0.0118 µM (active). For the same compound, the Potency [13] was 0.0047 µM (active) and the Potency [14] was “inactive”.

For `Cc1cn([C@H]2C=C[C@@H](CO)O2)c(=O)[nH]c1=O`, the Potency [1] was “inactive”, the Potency [2] was “inactive” and the max response [3] was 12.3% (inactive) and 14% (inactive). For the same compound, the max response [15] was -5.34% (inactive) and -4.2% (inactive) and -3.76% (inactive), the Potency [16] was “inactive” and the parasite growth, % of DMSO control [4] was 325% [at 57.5 µM]. The parasite growth, % of control (lower = inhibition) [6] was 140% [at 57.5 µM], the growth, % of control [7] was 618% [at 57.5 µM] and the cell viability, % of control (lower = more cytotoxic) [8] was 82.4% [at 92.2 µM]. For the same compound, the viability (% of control) [9] was 100% [at 92.2 µM], the Potency [10] was “inactive” and the Potency [12] was “inactive”. For the same compound, the Potency [13] was “inactive” and the Potency [14] was “inactive”.

In the case of `Cn1c(=O)c2c(ncn2C)n(C)c1=O`, the Potency [1] is reported as “inactive”, the Potency [2] is reported as “inactive” and the max response [3] is reported as -4.77% (inactive) and 11.8% (inactive). The max response [15] was 0.413% (inactive) and -8.15% (inactive), the Potency [16] was “inactive” and the parasite growth, % of DMSO control [4] was 91.2%. It also gave a parasite growth remaining, % of DMSO control (lower = more inhibition) [5] of 96.6%, a parasite growth, % of control (lower = inhibition) [6] of 81.8% and a growth, % of control [7] of 103%. For the same compound, the cell viability, % of control (lower = more cytotoxic) [8] was 150%, the viability (% of control) [9] was 116% and the Potency [10] was “inactive”. The Potency [11] was “inactive”, the Potency [13] was “inactive” and the Potency [14] was “inactive”.

For `CN(CCOc1ccc(NS(C)(=O)=O)cc1)CCc1ccc(NS(C)(=O)=O)cc1`, the max response [3] was 1.01% (inactive), the parasite growth, % of DMSO control [4] was 115% and the parasite growth remaining, % of DMSO control (lower = more inhibition) [5] was 89.2%. The parasite growth, % of control (lower = inhibition) [6] was 119%, the growth, % of control [7] was 56.2% and the cell viability, % of control (lower = more cytotoxic) [8] was 181%. For the same compound, the viability (% of control) [9] was 112%, the Potency [10] was “inactive” and the Potency [12] was 16.6 µM (active).

With `NC12CC3CC(CC(C3)C1)C2` the Potency [1] was “inactive”, the Potency [2] was “inactive” and the max response [3] was -8.46% (inactive). For the same compound, the parasite growth, % of DMSO control [4] was 11.2%, the parasite growth, % of control (lower = inhibition) [6] was 25.9% and the growth, % of control [7] was 4.58%. For the same compound, the cell viability, % of control (lower = more cytotoxic) [8] was 60.9%, the viability (% of control) [9] was 9.3% and the Potency [10] was “inactive”. For the same compound, the Potency [12] was 26.4 µM (active).

With `Cc1cc(C(C)(C)C)cc(C)c1CC1=NCCN1` the Potency [1] was “inactive”, the Potency [2] was “inactive” and the max response [3] was 3.97% (inactive) and -5.84% (inactive). The parasite growth, % of control (lower = inhibition) [6] was 17.1%, the cell viability, % of control (lower = more cytotoxic) [8] was 20.6% and the viability (% of control) [9] was 12.2%. The Potency [10] was “inactive”, the Potency [11] was “inactive” and the Potency [12] was “inactive”. The Potency [13] was “inactive” and the Potency [14] was “inactive”.

— PubChem BioAssay (NCATS)
